Hit rate of the full screen: of about 310,000 compounds, about 14,000 (4.5%) showed an effect of 50% or more. The effect is printed as a negative number. Only a selection was taken, and strong results are over-represented in it overall.

The record followed here is article PMC4336329 (PLoS ONE, 2015).
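Also: peak tail current of the secondary pulse compared with the same well before compound.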

human ether-à-go-go-related gene (hERG) potassium channel, sequence (Q12809 whole entry, looked up): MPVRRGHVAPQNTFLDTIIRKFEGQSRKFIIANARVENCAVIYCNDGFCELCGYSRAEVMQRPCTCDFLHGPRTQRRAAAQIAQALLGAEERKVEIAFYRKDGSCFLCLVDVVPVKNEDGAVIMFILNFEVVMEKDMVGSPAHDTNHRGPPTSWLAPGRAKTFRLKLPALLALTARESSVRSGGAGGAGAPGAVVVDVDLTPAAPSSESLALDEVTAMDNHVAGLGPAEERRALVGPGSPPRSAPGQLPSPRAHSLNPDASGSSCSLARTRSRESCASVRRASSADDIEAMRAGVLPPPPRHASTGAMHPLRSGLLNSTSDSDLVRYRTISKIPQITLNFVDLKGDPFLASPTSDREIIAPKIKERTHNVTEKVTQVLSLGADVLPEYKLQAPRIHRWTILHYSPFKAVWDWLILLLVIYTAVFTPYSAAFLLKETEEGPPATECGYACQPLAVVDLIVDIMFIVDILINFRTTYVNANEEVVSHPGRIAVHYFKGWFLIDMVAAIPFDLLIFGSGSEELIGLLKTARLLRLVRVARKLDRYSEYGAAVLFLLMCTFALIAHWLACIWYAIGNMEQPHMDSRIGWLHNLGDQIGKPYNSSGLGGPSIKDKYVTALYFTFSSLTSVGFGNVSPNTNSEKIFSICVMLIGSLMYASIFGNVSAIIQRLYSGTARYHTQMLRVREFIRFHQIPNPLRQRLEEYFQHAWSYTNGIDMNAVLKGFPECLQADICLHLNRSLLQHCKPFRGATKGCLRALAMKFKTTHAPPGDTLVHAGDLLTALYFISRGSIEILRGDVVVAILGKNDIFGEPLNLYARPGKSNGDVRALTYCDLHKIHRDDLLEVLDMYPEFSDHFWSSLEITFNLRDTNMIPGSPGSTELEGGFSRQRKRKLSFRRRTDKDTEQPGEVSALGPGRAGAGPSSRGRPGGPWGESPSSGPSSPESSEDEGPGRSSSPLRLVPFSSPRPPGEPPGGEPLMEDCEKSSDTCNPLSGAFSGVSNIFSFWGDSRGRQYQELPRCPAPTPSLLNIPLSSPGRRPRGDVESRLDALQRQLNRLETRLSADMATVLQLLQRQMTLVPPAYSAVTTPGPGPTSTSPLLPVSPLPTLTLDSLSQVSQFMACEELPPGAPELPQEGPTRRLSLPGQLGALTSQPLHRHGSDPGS

This assay addresses human ether-à-go-go-related gene (hERG) potassium channel (human, UniProt Q12809). The assay is described as follows: primary screen, population patch clamp on CHO cells stably expressing hERG; higher = less effect of the substance.
Take `C=C1C(=O)[C@@]23[C@H](O)C[C@@H]4C(C)(C)CC[C@H](O)[C@@]4(C)[C@@H]2CC[C@@H]1[C@H]3O`: the “hERG current change (%, negative = inhibition) at 10uM” value amounted to -9.9%.
With `CCOc1ccc(OCC)c(NC(=O)CN2CCN(c3cc(C)ccc3C)CC2)c1.Cl` the figure was -9.35%; with `O=C(NCc1ccc2c(c1)OCO2)c1ccc2c(c1)OCCO2`, 8.03%; with `Cc1cc(C)c2c(N)c(C(=O)c3cccc(Cl)c3)sc2n1`, 1.67%.
`Cc1ccc(S(=O)(=O)N(C)C)cc1NC(=O)C(C)OC(=O)C1CCCC1` (stereo not shown): the “hERG current change (%, negative = inhibition) at 10uM” value is on record as -61.2%.
As for `Cc1ccc(Cn2c(SCC(=O)NCC3CCCO3)nc3c2c(=O)n(C)c(=O)n3C)cc1` (stereo not shown), the figure is -28.4%; as for `CCOC(=O)c1cnc2c(cnn2C)c1NCCCN(C)C`, -51.7%.
As for `O=C(/C=C/c1ccc([N+](=O)[O-])cc1)NC1CC2CCC1C2` (stereo not shown), the figure is -67.8%; as for `CC(C)(C)c1ccc(OCC(O)CN2CCN(C(=O)c3ccccc3)CC2)cc1.O=C(O)C(=O)O` (stereo not shown), -50.7%; as for `COc1ccc(N2CCN(C(=O)c3cc(=O)c4cc(C)c(C)cc4o3)CC2)cc1`, 0.819%.
For the molecule `CCc1ccc2oc(-c3cc(N=Cc4cccc(OC)c4O)ccc3O)nc2c1`, the “hERG current change (%, negative = inhibition) at 10uM” value is 24.3%.
As for `Cc1ccc(C(=O)N/C(=C\c2cccs2)C(=O)NCCCn2ccnc2)cc1C`, the figure is -61%; as for `Cc1ccc(S(=O)(=O)N2CCC(C(=O)OCc3ccc([N+](=O)[O-])cc3)CC2)cc1`, -69.8%.
With `COCCn1nnnc1C(C(C)C)N1CCN(C(=O)c2ccco2)CC1.Cl` (stereo not shown) the figure was -1.29%; with `O=C(/C=C/c1ccc(F)cc1)N1CCCN(C(=O)/C=C/c2ccc(F)cc2)CC1`, -75.6%; with `O=C(O)c1cc([N+](=O)[O-])ccc1N1CCC(Cc2ccccc2)CC1`, -4.42%.
As for `CC(C)C(=O)N(Cc1ccc2c(c1)OCO2)Cc1ccccn1.Cl`, the figure is -7.53%; as for `Cc1onc(-c2ccccc2Cl)c1C(=O)N1CCC(C)CC1`, 4%.
`CC(=O)NC(Cc1ccc(F)c(F)c1)C(=O)NC1CCN(c2nnnn2-c2ccccc2)CC1` (stereo not shown): the “hERG current change (%, negative = inhibition) at 10uM” value is -54.6%.
With `O=C(NCCN1CCOCC1)c1ccc2c(c1)N(Cc1ccc(Cl)cc1)CCS2` the figure was -29.8%; with `CCOC(=O)C1CCN(S(=O)(=O)CCNC(=O)c2ccccc2)CC1`, -2.78%.
With `Cc1c(C(=O)Nc2ccccc2)cnn1-c1ccccc1` the figure was -3.03%; with `Cc1cccc2[nH]c(CN(C)C(=O)CC3C(=O)NCCN3CC(C)(C)C)nc12` (stereo not shown), 3.23%.
Consider `O=C(NCC1CC1)Nc1ccc(Cl)cc1`, for which the “hERG current change (%, negative = inhibition) at 10uM” value is listed as 17.7%.
With `CN(Cc1c(C(=O)N/N=C/c2cccc(O)c2)nnn1-c1nonc1N)C1CCCCC1` the figure was -2.25%; with `CC(C)(OC(=O)NC(=O)C(F)(F)F)C(C)(C)OC(=O)NC(=O)C(F)(F)F`, 31.4%.
With `Cc1ccc(-c2cc(-c3ccc(C)cc3)[n+](-c3ccc(C(=O)[O-])cc3)c(-c3ccc(C)cc3)c2)cc1` the figure was -26.8%; with `CCCOP(=O)(c1ccc(N(C)C)cc1)C(O)c1cc(OC)ccc1OC` (stereo not shown), 0.331%; with `O=C(NC1CCCC1)c1ccccc1OCc1ccccc1`, -39.6%.
As for `O=C(Cn1nc(-c2ccccc2)ccc1=O)N1CCCCC1`, the figure is -61.6%; as for `O=C1CCCS(=O)(=O)c2ccccc21`, 23.8%; as for `COc1ccccc1-c1cc(C(=O)Nc2c(C)n(C)n(-c3ccccc3)c2=O)no1`, -34.9%.
On to `CCc1ccc(N(C(=O)c2csnn2)C(C(=O)NC(C)(C)C)c2cccnc2)cc1` (stereo not shown), for which the “hERG current change (%, negative = inhibition) at 10uM” value is recorded as 4.59%.
With `CC1CCCCC12NC(=O)N(Cn1nnc3ccccc3c1=O)C2=O` (stereo not shown) the figure was -17.2%; with `O=C(NCCC(=O)N1CCN(c2cccc(Cl)c2)CC1)c1ccc(Br)cc1`, -55%; with `Cn1c(O)c(C=NC2CCN(Cc3ccccc3)CC2)c(=O)[nH]c1=O`, -26.5%.
With `O=[N+]([O-])c1ccc(N2CCSCC2)cc1` the figure was -10.4%; with `COc1cc(CC(=O)OCC(=O)Nc2ncc(Cl)cc2Cl)cc(OC)c1OC`, 7.58%.
As for `CCn1c(NC2CCCCC2)nc2ccccc21`, the figure is -15%; as for `CCc1cccc(OCC(O)Cn2c(N3CCCCC3)nc3c2c(=O)[nH]c(=O)n3C)c1` (stereo not shown), 13.7%; as for `COCCCn1c(SCC(=O)NC2CCCCC2)nc2ccccc2c1=O`, -16.9%.
In the case of `O=C(CC1C(=O)NCCN1C(=O)c1ccc([N+](=O)[O-])cc1)Nc1ccc(F)cc1` (stereo not shown), the “hERG current change (%, negative = inhibition) at 10uM” value was -21.8%.
With `Fc1ccc(CNC(=S)Nc2ccc(OC(F)F)cc2)cc1` the figure was -20.6%.
As for `COC(=O)COc1cccc(/C=N/NC(=O)CCSc2ccccc2)c1`, the figure is -15.7%; as for `CC(CCc1ccccc1)NC(C)C(O)c1ccc(O)cc1.Cl` (stereo not shown), -65.3%.
With `Clc1ccccc1OCCCCN1CCCC1` the figure was -29.6%.
As for `COc1ccc(/C=N/NC(=O)c2ccccc2F)cc1CN1CCN(c2ccc(F)cc2)CC1`, the “hERG current change (%, negative = inhibition) at 10uM” value was -76.2%.
Consider `O=C(Nc1cc(C(F)(F)F)ccc1-n1cnc2ccccc21)c1ccccc1`, for which the “hERG current change (%, negative = inhibition) at 10uM” value was -32%.
In the case of `CNC(=O)OCCc1n(C)cc[n+]1C.[I-]`, the “hERG current change (%, negative = inhibition) at 10uM” value is given as 13.9%.
As for `c1ccc(-n2cc(CN3CCCC3)c(-c3ccc4c(c3)OCO4)n2)cc1`, the figure is -73%.
Turning to `Cc1cccc(-c2sc(Nc3ccccc3)n[n+]2-c2ccc(F)cc2)c1.[Cl-]`, the “hERG current change (%, negative = inhibition) at 10uM” value is given as 21.7%.
As for `CC(=O)Nc1ccc(C=C(C(C)=O)C(C)=O)cc1`, the figure is 2.2%; as for `CCC(Oc1ccccc1)C(=O)Nc1ccccc1N1CCCCC1` (stereo not shown), 5.6%; as for `CC(=O)c1ccc(NC(=O)C2=CC(c3cccs3)=NS(=O)(=O)N2C)cc1`, -0.218%.
In the case of `CCCn1c(SCC(=O)NC2CCCCC2)nnc1-c1ccncc1`, the “hERG current change (%, negative = inhibition) at 10uM” value is on record as 4.24%.
For `O=C(O)c1ccc(Oc2ccccc2)o1`, the “hERG current change (%, negative = inhibition) at 10uM” value is listed as 23.2%.
With `Cn1nc(C(=O)N2CCCC2)c2ccccc2c1=O` the figure was 23%.
As for `O=c1cnn(-c2ccccc2)c(-c2ccccc2)c1`, the figure is 3.33%; as for `NS(=O)(=O)c1cc2c(cc1Cl)NC(C(Cl)Cl)NS2(=O)=O` (stereo not shown), 20.2%.
With `Cc1ccc(C)c(N2CCN(S(=O)(=O)c3ccc4c(c3)NC(=O)CO4)CC2)c1` the figure was 12.7%; with `Cc1cc(C)n(Cc2ccc(C(=O)Nc3ccc(Br)cc3C)o2)n1`, -19.4%.
`O=C(CNC(=O)c1ccc(F)cc1)NCc1ccccn1`: the “hERG current change (%, negative = inhibition) at 10uM” value is given as -1.73%.
Take `COC(=O)c1ccc(N2CCN(C)CC2)c(NC(=O)COc2ccc(C)cc2)c1`: the “hERG current change (%, negative = inhibition) at 10uM” value was -20%.
As for `Br.COc1ccccc1N1Cc2ccccc2C1`, the figure is -13.2%; as for `Cc1ccc(C)c(NC(=S)N(Cc2cccc(Br)c2)CC2CCC(C(=O)O)CC2)c1` (stereo not shown), 2.11%.
As for `CN(CCC1CCOCC1)C(=O)C1CCC(=O)N(CCc2ccccc2)C1` (stereo not shown), the figure is -15.1%; as for `CN(C)CCCN(C(=O)COc1ccccc1)c1nc2ccc(F)cc2s1.Cl`, -68%.
With `Cc1ccc(/C=C/C(=O)c2ccccc(=O)c2O)cc1C` the figure was -24.6%; with `N=c1c2c3c(sc2ncn1Cc1ccccc1)CCCC3`, -49.7%; with `Clc1ccc(C2=CSC3=NCCN23)c(Cl)c1.[Br-]`, -59.4%.
On to `c1ccc(SCCOCCN2CCc3ccccc3C2)cc1`, for which the “hERG current change (%, negative = inhibition) at 10uM” value is reported as -75.3%.
With `O=C(O)c1cccc(Cn2c(Cl)c(/C=N/NC(=O)c3ccco3)sc2=O)c1` the figure was 38.3%.
For the molecule `O=c1c2ccccc2nc(SCc2ccc([N+](=O)[O-])cc2)n1CCCO`, the “hERG current change (%, negative = inhibition) at 10uM” value is given as -57.9%.
With `Cc1ccc(NCc2nnc(SCC(=O)Nc3ccccc3)n2CC2CCCO2)c(C)c1` (stereo not shown) the figure was -0.0882%; with `COc1cccc(N2CCN(Cc3nc(N)nc(Nc4ccccc4)n3)CC2)c1`, -68%.
With `c1cncc(CSc2ccc(-c3cccnc3)nn2)c1` the figure was 9.04%; with `Cc1ccc(NC(=O)N2CCN(C/C=C/c3ccccc3)CC2)cc1`, -44.6%; with `CCOCCCNC(=O)c1ccc2c(c1)ncn2-c1ccc(CC)cc1`, -43.8%.
With `O=C(CCCCl)Nc1c2c(nn1-c1ccccc1)CSC2` the figure was -0.0485%; with `O=c1c2c3c(sc2n2cnnc2n1CCc1ccccc1)CCCC3`, -20.5%; with `COc1ccc2nc(N3C(=O)CC(Cc4cc(C)cc(C)c4)C3=O)sc2c1` (stereo not shown), 9.23%.
`O=C(CCc1nnc2ccc(NCc3ccc(F)cc3)nn12)N1CCC2(CC1)OCCO2`: the “hERG current change (%, negative = inhibition) at 10uM” value stood at -0.229%.
